# Compound activity as filed in PubChem.
# In the library only some 6.5% were active in any assay of this set; here they are far more common.
# PMK inhibit – S. pneumoniae PMK inhibitors, primary screen, biochemical, mevalonate pathway, pilot trial included | phosphomevalonate kinase (Streptococcus pneumoniae D39) | purified PMK, PK/LDH-coupled NADH absorbance 340 nm | 65,000 compounds, 0.49% hits | inhibition, % at 10 µM;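 active = top-ranked compounds by inhibition in the single 10 µM screen, taking a fixed number of the strongest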;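 note: 0% = full reaction with DMSO carrier and 100% = background rate without enzyme reaction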
# Autofluor 339 – intrinsic fluorescence of library compounds, ex339/em460 – biochemical, MLSMR library, data from DPM-DC assay, artefact control, profiling panel; 65,000 compounds, 5.5% hits; fluorescence fold increase at 10 µM; compound autofluorescence, ex339/em460 nm, NADH buffer; stronger effect = higher value; 1 = no-compound wells, NADH background;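 active = at 10 µM, mean starting fluorescence two-fold or more over control wells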;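 note: signal is the first read of a kinetic run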
# NADH coupling – inhibitors of PK/LDH coupling enzymes, profiling panel, artefact control, biochemical, MLSMR library; coupled PK/LDH NADH assays, four targets; IC50, µM (doses to about 10 µM), for inactives: at the highest dose inhibition; 65,000 compounds, 0.02% hits;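 active = single-dose screening hits from any of four coupled enzyme assays that gave an IC50 when retested across doses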;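 note: the DPM-DC format reads NADH fluorescence rather than 340 nm absorbance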
# DPM-DC inhibit – S. pneumoniae DPM-DC inhibitors, primary screen, biochemical, PK/LDH-coupled NADH fluorescence; diphosphomevalonate decarboxylase (Streptococcus pneumoniae D39); purified DPM-DC; calls only at 10 µM; 65,000 compounds, 0.49% hits; AID 556, 2006;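 active = the 320 compounds with the highest percent inhibition in the single-dose primary screen, excluding strongly autofluorescent ones, cut at about 32% in these data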;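 note: kinetic rate of NADH fluorescence loss reporting ADP formed by the decarboxylase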
# Abs 340nm – compound light absorbance at 340 nm, profiling panel, artefact control, biochemical, MLSMR library, data from PS, PMK, MK assays; compound absorbance at 340 nm, fold over control; fold change at 10 µM; 65,000 tested, under 10 active;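 active = at 10 µM dose, initial 340 nm absorbance at least 2 fold that of control wells; inactive = change under 2 fold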;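 note: initial absorbance extrapolated from kinetic A340 decline of NADH oxidation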
# Spn MK inh – S. pneumoniae MK inhibitors, primary screen, biochemical, PK/LDH-coupled NADH absorbance; mevalonate kinase [Streptococcus pneumoniae D39]; purified MK, PK/LDH-coupled NADH absorbance 340 nm; inhibition, % at 10 µM; 65,000 compounds, 0.48% hits;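 active = ranked among the strongest by inhibition in the single 10 µM screen, a fixed top-ranked set picked for dose follow-up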
# Starred values were filed as active, the others as inactive; i = inactive; / = not tested or not shown; + = active, no number.
SMILES,PMK inhibit,Autofluor 339,NADH coupling,DPM-DC inhibit,Abs 340nm,Spn MK inh
CCCCC(=O)Nc1ccc2oc(-c3cccnc3)nc2c1,8,3.9*,7%,/,1,6
Cc1ccccc1-c1c(C)oc2cc(O)ccc2c1=O,18,2.2*,9%,/,1.1,0
Cc1cc(-c2nc3ncccc3o2)ccc1N,7,3*,5%,/,1.1,9
CCCCSc1nc(N)c(C#N)c(-c2cccs2)c1C#N,0,1.2,2%,i,1.1,5
Cc1cc(C)nc(SCC(=O)NCc2ccco2)n1,19,1.1,8%,i,1.1,4
COC(=O)c1cc(NCc2cccs2)ccc1N1CCOCC1,12,1.4,10%,i,1,14
CCCS(=O)(=O)n1nc(-c2ccc(OC)cc2OC)cc1N,1,1.1,2%,i,1.1,4
Cn1c(N)c(S(=O)(=O)c2ccc(Br)cc2)c2nc3ccccc3nc21,7,3.8*,5%,/,1.1,2
CCc1cc(=O)oc2c(C)c(O)c(CN(C)C)cc12,0,3.9*,6%,/,1.1,11
O=c1oc2cc(O)ccc2c2c1CCCC2,4,2.1*,7%,/,1.1,9
COc1cc(-n2c3nc4ccccc4nc3c3c(=O)n(Cc4ccco4)cnc32)cc(OC)c1OC,0,1.1,0%,i,1,0
CCOC(=O)C(CO)(NC(C)=O)C(=O)OCC,12,1.1,4%,i,1,0
CC(=O)C(C)Oc1ccc2c3c(c(=O)oc2c1)CCCC3 (stereo not given),12,2.1*,10%,/,1.1,8
Cc1cc(N2C(=O)C3C4c5ccccc5C(c5ccccc54)C3C2=O)no1 (stereo not given),1,1.1,2%,i,1,2
COc1cccc(Oc2coc3c(CN4CCOCC4)c(O)ccc3c2=O)c1,10,3.9*,9%,/,1.1,8
O=C(Cc1coc(-c2ccc(F)cc2)n1)N1CCOCC1,32*,1,11%,i,1,0
COc1ccc(S(=O)(=O)N2CCC(N3CCCCC3)CC2)cc1,4,1.1,12%,i,1,32
COCCCn1c(=N)c(C(=O)NCc2ccc3c(c2)OCO3)cc2c(=O)n3ccccc3nc21,0,1.2,0%,i,1.1,1
CN1CCc2c(sc3c2C(=O)NC(c2ccccn2)N3)C1 (stereo not given),15,2.4*,12%,i,1,3
Cc1ccc(C)c(S(=O)(=O)c2c(N)n(/N=C/c3ccco3)c3nc4ccccc4nc23)c1,0,2.1*,1%,i,1.1,0
NC(=O)c1ccsc1NC(=O)COC(=O)c1ccccc1NCc1ccco1,0,2.1*,0%,/,1.1,0
COc1ccc(-c2cc(-c3ccccc3)nc(N3CCCC3)n2)cc1OC,0,2.2*,0%,/,1.1,0
CC(C)c1ccc(-c2nc3c([nH]2)c(=O)n(C)c(=O)n3C)cc1,0,2.5*,14%,+,1,7
Cc1ccc(NCc2nnc(SCC(=O)OC3CCCCC3)o2)c(C)c1,8,1.1,4%,i,0.99,4
CCCNC(=O)c1ccccc1NC(=O)CN(c1ccccc1OCC)S(C)(=O)=O,0,1,1%,i,1,8
SMILES,PMK inhibit,Autofluor 339,NADH coupling,DPM-DC inhibit,Abs 340nm,Spn MK inh
CCN(CC)CCn1cnc2c([nH]c3cccc(OC)c32)c1=O,12,3.7*,9%,/,1,6
COC(=O)c1[nH]c2ccc(C)cc2c1NC(=O)C(C)N1CCN(C2CCCCC2)CC1 (stereo not given),8,3.5*,8%,/,1.1,7
COc1ccc(CCn2c(N)c(S(=O)(=O)c3cccs3)c3nc4ccccc4nc32)cc1OC,11,1.5,21%,+,1.1,3
COc1cccc(NC(=O)c2cn(C)c(=O)c3cc(OC)c(OC)cc23)c1,11,1.1,4%,i,1.1,0
O=C(OCC#CCSc1nnc(-c2ccccc2)o1)c1cccs1,0,0.99,2%,i,0.98,6
O=C(NCCN1CCOCC1)c1ccc2c(c1)N(Cc1ccccc1)C(=O)CS2,19,1.1,2%,i,1,3
CCOc1ccc(S(=O)(=O)Nc2nc3ccccc3nc2N2CCN(C)CC2)cc1,4,1.7,12%,i,1.1,9
CC12CC(c3ccccc3O1)C(C(=O)NCc1ccccc1)C(=O)N2 (stereo not given),15,1.1,9%,i,0.97,11
CCCn1c(SCc2cc(=O)[nH]c3ccccc23)nc2c1c(=O)n(C)c(=O)n2C,6,1.1,10%,i,1.1,14
Cc1cc(=O)c2n(Cc3ccc(Cl)cc3)nc[n+]2[nH]1,1,1.1,1%,i,1,1
COc1ccc(C(=O)Nc2ccc(N3CCN(c4ccc(OC)cc4)CC3)c(C#N)c2)cc1,14,5.1*,11%,/,1,7
CCc1cc(/C(Cc2ccc3ccccc3n2)=N\O)c(O)cc1O,5,0.48,20%,+,1.1,0
CCc1cc2c(NCCN3CCCCC3)ncnc2s1,24,1.1,9%,i,1,2
Cc1ccc(S(=O)(=O)c2cc3c(=O)n4ccccc4nc3n(Cc3ccco3)c2=N)cc1C,0,3.5*,1%,/,1,2
COc1ccc2nc(CC(C)(C)CC(=O)O)c[n+]([O-])c2c1,7,2.9*,6%,/,1,13
CCOc1ccc(-n2c(=O)c3c(C)c(C)sc3n(CC(=O)NCc3ccco3)c2=O)cc1,16,1.1,7%,i,1,6
Nc1c(S(=O)(=O)c2cccs2)c2nc3ccccc3nc2n1Cc1cccs1,12,3.9*,8%,/,1.1,4
COc1ccc(Cn2c3nc4ccccc4nc3c3c(=O)n(Cc4ccco4)c(C)nc32)cc1,0,1.6,5%,i,1.1,3
CCN(C(=O)c1cc2cc3ccc(C)cc3nc2o1)c1ccc(OC)cc1,0,1.2,3%,i,1,2
CN1CCN(CCCNC(=O)Cn2ncc3c4ccccc4n(C)c3c2=O)CC1,3,1.3,3%,i,1,7
Cc1oc2ccc(O)c(CN3CCOCC3)c2c1C(=O)c1ccc(Cl)cc1,13,1.1,8%,i,1.1,10
Cn1cnnc1SCc1ccc(C(=O)n2ncc(C#N)c2N)cc1,7,1.2,2%,i,1,0
COc1ccc(NC(=O)c2oc3ccccc3c2NC(=O)c2ccco2)c(OC)c1,9,5.1*,5%,/,1.1,0
CCOC(=O)N1CCN(C(=O)c2cn(CC(C)C)c(=O)c3c2c2ccccc2n3C)CC1,16,4.2*,15%,/,1,13
